Many of the other results were omitted from the sample, so hits are more common in it than they were.
SARS PLP yeast – inhibitors of SARS-CoV papain-like protease in yeast | S. cerevisiae expressing SARS-CoV PLpro, growth rescue | Potency, µM (highest dose often 32.9 µM), most hits filed as activators | actives 0.19% (n = 330,000); note: nearly all actives have a fitted effect of over 55% in size
Shiga toxin inh – blocks Shiga toxin action in Vero cells; Vero cells, Shiga toxin protein synthesis inhibition reporter; actives 9.2% (n = 290,000); inhibition, % at 38.7 µM; in the data active = inhibition mostly above about 28%, no sharp cut-off; inactive = mostly below about 43%
LmPK inhibitor – LmPK (Leishmania mexicana) enzyme inhibition; Q27686; purified LmPK, Kinase-Glo ATP luminescence, 1 h; Potency, µM (series often up to 57.5 µM), most hits filed as inhibitors; actives 0.37% (n = 290,000); AID 1721; active = well fitted curve in the direction sought with a large enough effect; an effect the other way counts as inactive or inconclusive
Target sequence (Q27686 whole entry, looked up): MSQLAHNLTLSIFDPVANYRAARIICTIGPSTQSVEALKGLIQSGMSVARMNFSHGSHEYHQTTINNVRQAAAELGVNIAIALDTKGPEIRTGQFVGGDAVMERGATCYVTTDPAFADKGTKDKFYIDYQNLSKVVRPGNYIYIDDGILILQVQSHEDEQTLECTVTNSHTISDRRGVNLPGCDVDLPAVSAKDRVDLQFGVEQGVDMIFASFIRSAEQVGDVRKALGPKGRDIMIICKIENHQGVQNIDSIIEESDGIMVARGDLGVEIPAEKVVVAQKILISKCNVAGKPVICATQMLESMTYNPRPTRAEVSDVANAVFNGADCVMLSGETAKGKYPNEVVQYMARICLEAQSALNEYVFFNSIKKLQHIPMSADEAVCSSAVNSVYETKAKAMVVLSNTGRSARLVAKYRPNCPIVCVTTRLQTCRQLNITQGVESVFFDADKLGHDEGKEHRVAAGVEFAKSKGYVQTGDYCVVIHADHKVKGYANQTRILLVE
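Pyruvate kinase activity monitored as ATP production (luciferase luminescence). Conditions: 0.1 nM enzyme, 0.5 mM PEP, 0.1 mM ADP, 1 h, RT; normalized against uninhibited and no-enzyme wells.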
TbPYK inhibitor – T. brucei pyruvate kinase inhibition. actives 0.12% (n = 410,000). Potency, µM (doses to about 76.8 µM), hits mostly inhibitors. TbPYK enzyme, Kinase-Glo Plus ATP luminescence, 45 min. Q57TT1; active = well fitted curve in the direction sought with a large enough effect; an effect the other way counts as inactive or inconclusive; note: nearly all actives have a fitted effect of over 50% in size
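Luminescent Kinase-Glo Plus end-point after 45 min room-temperature reaction of T. brucei pyruvate kinase started with 130 uM ADP (final). Buffer TEA 50 mM pH 7.2 with KCl, MgCl2, BSA, Tween-20; titration-based qHTS with fitted concentration-effect curves.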
NS1 inh – influenza NS1 inhibition | Potency, µM (doses to about 46.1 µM) | actives 0.4% (n = 270,000); note: actives are rising curves; nearly all actives have a fitted effect of over 50% in size
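Recovery from NS1-induced slow growth read by OD600 in budding yeast switched to galactose assay medium (pH 6.0, -URA) at 1:100 dilution. Compound 23 nl per well; the matching strain lacking NS1 serves as control.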
CHX counter – counter-screen hit for Shiga toxin inhibitors, cycloheximide. cell reporter, cycloheximide protein synthesis inhibition counterscreen. AID 2314. actives 12% (n = 300,000). max response, %; in the data active = max response mostly above about 13%, no sharp cut-off; inactive = mostly below about 14%; note: read at 38.3 µM for the half of the compounds with a filed dose
A number is an active result. Unless noted, calls come from the whole dose curve.

`COc1ccc2oc(C(=O)OCC(=O)NC3(C#N)CCCC3)c(C)c2c1` gave SARS PLP yeast inactive and TbPYK inhibitor inactive.
CC(=O)N1CCN(C(=O)CSc2nc3c(cnn3-c3ccccc3)c(=O)[nH]2)CC1 was read as SARS PLP yeast inactive, Shiga toxin inh 77.6, LmPK inhibitor inactive, TbPYK inhibitor inactive, NS1 inh inactive and CHX counter 38.2.
Screening O=C(Nc1cccc2cccnc12)c1cccc2ccccc12 returned SARS PLP yeast inactive, Shiga toxin inh inactive, LmPK inhibitor inactive, TbPYK inhibitor inactive, NS1 inh inactive and CHX counter inactive.
`CN(C)c1ccc(NC(=O)Cc2ccccc2)c2ccccc12` gave SARS PLP yeast inactive, Shiga toxin inh inactive, LmPK inhibitor inactive, TbPYK inhibitor inactive, NS1 inh inactive and CHX counter 15.
COc1cccc(Nc2nc3ccc(OC)cc3s2)c1 was read as SARS PLP yeast inactive, Shiga toxin inh 89, LmPK inhibitor inactive, TbPYK inhibitor inactive and CHX counter 57.
For N#C/C(=C\c1ccc(OCc2ccc(C(=O)O)cc2)cc1)C(=O)N1CCOCC1 the results were SARS PLP yeast inactive, Shiga toxin inh 179, LmPK inhibitor inactive, TbPYK inhibitor inactive, NS1 inh inactive and CHX counter 99.
O=C(CSc1nc2ccccc2n1CC(=O)Nc1ccc(F)cc1F)Nc1ccc(F)cc1 was read as TbPYK inhibitor inactive.
`O=C(NNC(=O)C1CC=CCC1)c1ccccc1Br` (centres undefined) gave SARS PLP yeast inactive, Shiga toxin inh inactive, LmPK inhibitor inactive, TbPYK inhibitor inactive, NS1 inh inactive and CHX counter active.
`O=C(NC1CCCC1)C1CC(c2ccc(F)cc2)=NO1` (centres undefined) gave SARS PLP yeast inactive, Shiga toxin inh 69, LmPK inhibitor inactive, TbPYK inhibitor inactive, NS1 inh inactive and CHX counter 42.
Screening Cc1ccccc1NC(=O)Nc1nc2ccc(S(C)(=O)=O)cc2s1 returned SARS PLP yeast inactive, Shiga toxin inh active, LmPK inhibitor inactive, TbPYK inhibitor inactive, NS1 inh inactive and CHX counter inactive.
Screening O=C(CNS(=O)(=O)c1c(Cl)cccc1Cl)OCc1csc(-c2ccccc2)n1 returned SARS PLP yeast inactive, Shiga toxin inh inactive, LmPK inhibitor inactive, TbPYK inhibitor inactive, NS1 inh inactive and CHX counter 18.
O=C(Nc1ccc(S(=O)(=O)N2CCOCC2)cc1)c1ccccc1 was read as SARS PLP yeast inactive, Shiga toxin inh inactive, LmPK inhibitor inactive, TbPYK inhibitor inactive, NS1 inh inactive and CHX counter inactive.
For CC1CN(c2nc3ccccn3c(=O)c2C=O)CC(C)O1 (centres undefined) the results were SARS PLP yeast inactive, Shiga toxin inh inactive, LmPK inhibitor inactive, TbPYK inhibitor inactive, NS1 inh inactive and CHX counter inactive.
COc1cc(NC(=O)c2ccc(Cl)cc2)c(Cl)cc1NC(=O)c1cccnc1 was read as SARS PLP yeast inactive, Shiga toxin inh inactive, LmPK inhibitor inactive, TbPYK inhibitor inactive, NS1 inh inactive and CHX counter inactive.
Screening O=C(NCCn1cccn1)c1ccc(OC2CCN(CCc3ccccc3)CC2)cc1 returned SARS PLP yeast inactive, Shiga toxin inh 28.7, LmPK inhibitor inactive, TbPYK inhibitor inactive, NS1 inh inactive and CHX counter 14.2.
`COc1cc(SC)ccc1C(=O)Nc1cccc(C2OCCCO2)c1` gave SARS PLP yeast inactive, Shiga toxin inh 71, LmPK inhibitor inactive, TbPYK inhibitor inactive and CHX counter 32.
CCc1nnc(NC(=O)c2nc(S(=O)(=O)Cc3ccccc3)ncc2Cl)s1 was read as SARS PLP yeast inactive, Shiga toxin inh 113.7, LmPK inhibitor inactive, TbPYK inhibitor inactive, NS1 inh inconclusive and CHX counter 74.8.
`CCc1ccc(NC(=O)c2ccc3nc(N)sc3c2)cc1` gave SARS PLP yeast inactive, Shiga toxin inh 68, LmPK inhibitor inactive, TbPYK inhibitor inactive, NS1 inh inactive and CHX counter 62.
Screening O=C(NCc1ccccc1)c1ccc(NC(=O)c2ccco2)cc1 returned SARS PLP yeast inactive, Shiga toxin inh inactive, LmPK inhibitor inactive, TbPYK inhibitor inactive, NS1 inh inactive and CHX counter inactive.
CCCC/C(O)=C1\C(=O)CC(C)(C)CC1=NCCCCCC(=O)O was read as SARS PLP yeast inactive, Shiga toxin inh inactive, LmPK inhibitor inactive, TbPYK inhibitor inactive and CHX counter inactive.
For CC(C)C(=O)N(Nc1nc2ccccc2s1)C(=O)C(C)C the results were SARS PLP yeast inactive, Shiga toxin inh inactive, LmPK inhibitor inactive, TbPYK inhibitor inactive, NS1 inh inactive and CHX counter inactive.

Screening results as filed in PubChem.
